# Source: PubChem BioAssay
# Calls of active or inactive are those of the source. No rule for the calls is given here.
# Molecular target: Pantothenate synthetase (Mycobacterium tuberculosis (strain ATCC 25618 / H37Rv)) (UniProt P9WIL5)
# Assay: Recombinant Mtb pantothenate synthetase (PanC) inhibitors, coupled enzyme, confirmatory (AID 375);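 also: 0% = full reaction with vehicle and 100% = no enzyme background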
# Details: coupled enzyme assay; at 10 µM, active compounds read high
# Sequence of Pantothenate synthetase (Mycobacterium tuberculosis (strain ATCC 25618 / H37Rv)) (P9WIL5 whole entry, looked up): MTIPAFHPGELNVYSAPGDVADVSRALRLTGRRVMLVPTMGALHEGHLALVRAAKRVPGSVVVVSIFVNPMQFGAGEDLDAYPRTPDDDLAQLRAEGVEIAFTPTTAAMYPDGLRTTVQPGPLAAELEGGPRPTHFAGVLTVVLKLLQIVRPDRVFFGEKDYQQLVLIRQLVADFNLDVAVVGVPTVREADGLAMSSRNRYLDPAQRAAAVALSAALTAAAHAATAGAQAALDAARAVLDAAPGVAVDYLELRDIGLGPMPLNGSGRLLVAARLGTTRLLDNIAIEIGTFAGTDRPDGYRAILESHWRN
row,SMILES,inhibition
1,CCOC(=O)CN1C(=O)C2(OCCCO2)c2ccccc21,1% (inactive)
2,COc1cccc(C2=NOC(C(=O)N3CCc4ccccc4C3)C2)c1 (stereo not given),0% (inactive)
3,Cc1cccc(-n2nnc(C(=O)NCc3ccccc3)c2N)c1,0% (inactive)
4,CCOc1ccc(C2/C(=C(/O)c3ccccc3)C(=O)C(=O)N2CCCN(C)C)cc1OC (stereo not given),0% (inactive)
5,Cc1cc(C)c2nc(N)sc2c1,0% (inactive)
6,CCn1c(CNc2ccc(C)cc2)nnc1SCC(=O)NCc1ccccc1,0% (inactive)
7,COc1cccc(CNC(=O)C2CCN(S(=O)(=O)c3ccc(F)cc3)CC2)c1,8% (inactive)
8,Nc1nc(CSCc2ccccc2)nc(N2CCOCC2)n1,1% (inactive)
9,Cc1c(/C(O)=C2/C(=O)C(=O)N(CCN3CCOCC3)C2c2cccs2)cnn1-c1ccccc1 (stereo not given),8% (inactive)
10,CCC(C)NC(=O)C1c2cc(OC)c(OC)cc2C(=O)N(C)C1c1ccc(OC)cc1 (stereo not given),0% (inactive)
11,COCCn1c(-c2ccco2)nc2nc3ccccc3nc21,5% (inactive)
12,CCCc1[nH]nc2c1C(c1cccc(OC(=O)c3ccco3)c1)C(C#N)=C(N)O2 (stereo not given),1% (inactive)
13,Cc1ccc(-c2nnc(SCC(=O)N3c4ccccc4NC(=O)C3(C)C)n2N)cc1,1% (inactive)
14,O=C(Nc1ccc(F)cc1)NC1CCN(Cc2nnnn2Cc2ccco2)CC1,0% (inactive)
15,O=C(NCCCN1CCN(Cc2ccccc2)CC1)C1CCN(c2nnc(-n3cccc3)s2)CC1,0% (inactive)
16,Cc1ccc2cc(CN(CC(C)C)C(=O)C3CCCO3)c(=O)[nH]c2c1 (stereo not given),0% (inactive)
17,Cc1cccc(N(CC(=O)Nc2ccc(CC#N)cc2)S(C)(=O)=O)c1,2% (inactive)
18,COCCn1c(Sc2nc(C)cs2)nc2c1c(=O)[nH]c(=O)n2C,0% (inactive)
19,O=S(=O)(c1ccc(Oc2ccc(-c3nnco3)cc2)nc1)N1CCC(Cc2ccccc2)CC1,0% (inactive)
20,O=C(COc1ccccc1)Nc1ccccc1N1CCN(c2ccccc2)CC1,2% (inactive)

row,SMILES,inhibition
1,CC1(C)CC(=O)c2sc(NS(C)(=O)=O)nc2C1,0% (inactive)
2,CCCC(=O)Nc1nnc(Sc2ccc(N(C)C)cc2)s1,0% (inactive)
3,CCOC(=O)c1cccc(NC(=O)CCn2nnc3ccccc32)c1,0% (inactive)
4,CC(C)(Oc1ccc(Cl)cc1)C(=O)NCc1ccncc1,3% (inactive)
5,CSc1nnc2c3ccccc3n(Cc3ccccc3)c2n1,7% (inactive)
6,O=C(c1ccc(S(=O)(=O)N2CCOCC2)cc1)N1CCc2ccccc2C1,0% (inactive)
7,CCC(c1c(C)n(C)n(-c2ccccc2)c1=O)c1c(C)n(C)n(-c2ccccc2)c1=O,1% (inactive)
8,C=CS(=O)(=O)c1ccc(Oc2ccc(S(=O)(=O)C=C)cc2)cc1,10% (inactive)
9,CN(C)c1ccc(C2C3=C(CCCC3=O)OC3=C2C(=O)CCC3)cc1,0% (inactive)
10,COc1cccc(C(=O)Nc2cc(NC(=O)c3ccco3)ccc2OC)c1,3% (inactive)
11,Cc1cc(NS(=O)(=O)c2ccccc2)n(-c2ccccc2)n1,0% (inactive)
12,CC1CC(C)CN(CCCNC(=O)c2ccc3c(c2)NC(=O)C(N2CCCCC2)S3)C1 (stereo not given),0% (inactive)
13,CCOC(=O)c1[nH]nc(-c2c(O)cc(C)cc2O)c1-c1csc(C)n1,0% (inactive)
14,CC(=O)N1CCN(Cc2ccc(Br)s2)CC1,0% (inactive)
15,COc1ccc(CN2C(=O)c3cccnc3C2Nc2cc(Cl)ccc2OC)cc1 (stereo not given),3% (inactive)
16,C=CCSc1nnc(Cc2c(C)[nH]c3ccccc23)o1,0% (inactive)
17,O=C(CSc1nc2cc(Cl)ccc2s1)N1CCN(C(=O)c2ccco2)CC1,9% (inactive)
18,O=C(OCc1nnc(-c2ccc(Cl)cc2)o1)c1ccc(=O)n(Cc2ccccc2)n1,0% (inactive)
19,Cc1nc(-c2coc3cc(OCC(=O)O)ccc3c2=O)cs1,0% (inactive)
20,COc1cc(C(=O)Nc2ccc(-n3cnnn3)c(C)c2)cc(OC)c1OC,0% (inactive)
